Measurements published in PubChem BioAssay (EPA / NIEHS).
Activity calls are given as the source filed them. Rule for the calls: active = hit-call score of the fitted dose curve at least 0.9, where 1 is the maximum; inactive = score below 0.9.

Key:
Conditions in all cases: mRNA level, 48 h; actives raise or lower the signal
CYP2C9 (gene 1559) = assay: LTEA_HepaRG_CYP2C9: Life Technologies and Expression Analysis (LTEA) Assay for CYP2C9 using HepaRG (AID 2283484)
How it was run: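 Differentiated human HepaRG cells in serum-free induction medium were exposed 48 h to chemicals in 8-point half-log series from 100 uM (0.5% DMSO), in duplicate. CYP2C9 mRNA was measured by qRT-PCR, normalized to ACTB/GAPDH/POLR2A, with bidirectional fitting versus DMSO.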

CYP2E1 (gene 1571) = assay: LTEA_HepaRG_CYP2E1: Life Technologies and Expression Analysis (LTEA) Assay for CYP2E1 using HepaRG (AID 2283485)
How it was run: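 Human liver line HepaRG, plated 48 h, then serum-free induction medium + chemical x 48 h; 8-pt CRC from 100 uM, half-log, 0.5% DMSO, n=2. Readout: CYP2E1 mRNA qRT-PCR vs ACTB/GAPDH/POLR2A; bidirectional fit vs DMSO.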

CYP4A11 (gene 1579) = assay: LTEA_HepaRG_CYP4A11: Life Technologies and Expression Analysis (LTEA) Assay for CYP4A11 using HepaRG (AID 2283486)
How it was run: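 Human hepatic HepaRG cultures receive duplicate 48 h exposures across a concentration-response series topping at 100 uM. Expression changes in CYP4A11 are measured by qRT-PCR relative to DMSO controls.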

[1] = read-out: Cytochrome P450 3A4 (Homo sapiens) (UniProt P08684); assay: LTEA_HepaRG_CYP3A4: Life Technologies and Expression Analysis (LTEA) Assay for CYP3A4 using HepaRG (AID 2283487)
How it was run: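 HepaRG, 48 h exposure, 8-pt CRC from 100 uM (half-log), 0.5% DMSO, duplicates; serum-free induction medium. Readout: CYP3A4 mRNA, qRT-PCR, ACTB/GAPDH/POLR2A normalization. Bidirectional fit vs DMSO.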

[2] = read-out: DNA damage-inducible transcript 3 (DDIT3), DDIT3 (gene 1649); assay: LTEA_HepaRG_DDIT3: Life Technologies and Expression Analysis (LTEA) Assay for DNA damage-inducible transcript 3 (DDIT3) using HepaRG (AID 2283488)
How it was run: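 HepaRG plated 48 h, switched to serum-free induction medium, dosed 48 h (100 uM top, half-log, 8 pts, 0.5% DMSO, n=2); RNA isolated; DDIT3 by qRT-PCR; bidirectional curve fit vs DMSO.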

[3] = read-out: Pro-epidermal growth factor (Homo sapiens) (UniProt P01133); assay: LTEA_HepaRG_EGF: Life Technologies and Expression Analysis (LTEA) Assay for Epidermal growth factor (EGF) using HepaRG (AID 2283489)
How it was run: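 Concentration-response mRNA assay: HepaRG cells dosed 48 h (max 100 uM, 0.5% DMSO), EGF measured by qRT-PCR and normalized to ACTB/GAPDH/POLR2A.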

[4] = read-out: Ezrin (EZR), EZR (gene 7430); assay: LTEA_HepaRG_EZR: Life Technologies and Expression Analysis (LTEA) Assay for Ezrin (EZR) using HepaRG (AID 2283491)
How it was run: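 Read-out is EZR transcript level by qRT-PCR, normalized to three housekeeping genes and fitted bidirectionally against the DMSO control. Human HepaRG cells received test chemicals for 48 h at eight half-log concentrations up to 100 uM in 0.5% DMSO.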

[5] = read-out: Cytochrome P450 3A7 (Homo sapiens) (UniProt P24462); assay: LTEA_HepaRG_CYP3A7: Life Technologies and Expression Analysis (LTEA) Assay for CYP3A7 using HepaRG (AID 2283492)
How it was run: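 qRT-PCR of CYP3A7 in HepaRG lysates after 48 h treatment; concentration-response (8 points, max 100 uM) analysed bidirectionally relative to 0.5% DMSO controls.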

CYP3A5 (gene 1577) = assay: LTEA_HepaRG_CYP3A5: Life Technologies and Expression Analysis (LTEA) Assay for CYP3A5 using HepaRG (AID 2283493)
How it was run: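 HepaRG plated 48 h, switched to serum-free induction medium, chemicals added 48 h (max 100 uM, half-log, 0.5% DMSO). RNA isolated; CYP3A5 by TaqMan qRT-PCR. Gain/loss vs DMSO.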

[6] = read-out: Fatty Acid-Binding Protein 1 (FABP1), FABP1 (gene 2168); assay: LTEA_HepaRG_FABP1: Life Technologies and Expression Analysis (LTEA) Assay for Fatty Acid-Binding Protein 1 (FABP1) using HepaRG (AID 2283494)
How it was run: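 Differentiated human HepaRG cells exposed 48 h in serum-free induction medium to eight half-log concentrations up to 100 uM (0.5% DMSO), duplicate. FABP1 mRNA by qRT-PCR, normalised to ACTB, GAPDH, POLR2A; bidirectional fitting against DMSO.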

[7] = read-out: Cytochrome P450 4A22 (Homo sapiens) (UniProt Q5TCH4); assay: LTEA_HepaRG_CYP4A22: Life Technologies and Expression Analysis (LTEA) Assay for Cytochrome P450 4A22 (CYP4A22) using HepaRG (AID 2283495)
How it was run: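 Concentration-response (8 points, max 100 uM, 0.5% DMSO) in human HepaRG liver cells after 48 h exposure. CYP4A22 mRNA by TaqMan qRT-PCR with housekeeping-gene normalization.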

[8] = read-out: Glutathione S-Transferase (GSTA2), GSTA2 (gene 2939); assay: LTEA_HepaRG_GSTA2: Life Technologies and Expression Analysis (LTEA) Assay for Glutathione S-Transferase (GSTA2) using HepaRG (AID 2283497)
How it was run: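 Differentiated human HepaRG cells were exposed in duplicate for 48 h in serum-free induction medium, 8 points from 100 uM top in half-log steps, 0.5% DMSO. GSTA2 mRNA was measured by TaqMan qRT-PCR, normalized to ACTB, GAPDH and POLR2A; bidirectional fit versus DMSO.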

[9] = read-out: Glutamate-cysteine ligase catalytic (GCLC), GCLC (gene 2729); assay: LTEA_HepaRG_GCLC: Life Technologies and Expression Analysis (LTEA) Assay for Glutamate-cysteine ligase catalytic (GCLC) using HepaRG (AID 2283498)
How it was run: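 Differentiated HepaRG cells exposed 48 h in serum-free induction medium, eight-point half-log series topping at 100 uM in 0.5% DMSO, duplicates. GCLC mRNA by qRT-PCR normalized to ACTB, GAPDH and POLR2A, fitted bidirectionally versus DMSO.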

[10] = read-out: growth arrest and DNA damage 45 (GADD45G), GADD45G (gene 10912); assay: LTEA_HepaRG_GADD45G: Life Technologies and Expression Analysis (LTEA) Assay for growth arrest and DNA damage 45 (GADD45G) using HepaRG (AID 2283499)
How it was run: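 Concentration-response in HepaRG: 48 h dosing, 0.5% DMSO, highest level 100 uM. GADD45G expression by qRT-PCR, normalised to endogenous controls; bidirectional fit to DMSO.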

[11] = read-out: Glutamate-cysteine ligase regulatory (GCLM), GCLM (gene 2730); assay: LTEA_HepaRG_GCLM: Life Technologies and Expression Analysis (LTEA) Assay for Glutamate-cysteine ligase regulatory (GCLM) using HepaRG (AID 2283500)
How it was run: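 Cells were plated, cultured 48 h, switched to serum-free induction medium, then dosed in duplicate for 48 h at eight half-log concentrations up to 100 uM. RNA was then profiled by qRT-PCR; gain or loss versus DMSO was fitted.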

[12] = read-out: Glutathione S-transferase M3 (GSTM3), GSTM3 (gene 2947); assay: LTEA_HepaRG_GSTM3: Life Technologies and Expression Analysis (LTEA) Assay for Glutathione S-transferase M3 (GSTM3) using HepaRG (AID 2283501)
How it was run: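 Expression of GSTM3 is determined by qRT-PCR in human liver HepaRG cells treated 48 h with an 8-point half-log range from 100 uM in 0.5% DMSO.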

[13] = read-out: Heat shock 70 kDa protein 1 (HSPA1A), gene 3303; assay: LTEA_HepaRG_HSPA1A: Life Technologies and Expression Analysis (LTEA) Assay for Heat shock 70 kDa protein 1 (HSPA1A) using HepaRG (AID 2283502)
How it was run: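 Readout is HSPA1A transcript level by microfluidic qRT-PCR, normalized to three housekeeping genes and analysed for gain or loss of signal relative to 0.5% DMSO. Human HepaRG cultures received test chemicals for 48 h at up to 100 uM.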

[14] = read-out: Hypoxia-inducible factor 1-alpha (Homo sapiens) (UniProt Q16665); assay: LTEA_HepaRG_HIF1A: Life Technologies and Expression Analysis (LTEA) Assay for Hypoxia-inducible factor 1 (HIF1A) Trancription factor using HepaRG (AID 2283503)
How it was run: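 Differentiated HepaRG cells in serum-free induction medium exposed 48 h, in duplicate, to 8-point half-log series from 100 uM in 0.5% DMSO. HIF1A mRNA measured by TaqMan qRT-PCR, normalized to ACTB/GAPDH/POLR2A, fitted bidirectionally versus DMSO.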

[15] = read-out: Early growth response protein 1 (EGR1) transcription factor, EGR1 (gene 1958); assay: LTEA_HepaRG_EGR1: Life Technologies and Expression Analysis (LTEA) Assay for Early growth response protein 1 (EGR1) transcription factor using HepaRG (AID 2283490)
How it was run: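 Differentiated HepaRG cells in serum-free induction medium exposed 48 hours, duplicate, to 8 half-log concentrations up to 100 uM in 0.5% DMSO. EGR1 mRNA measured by TaqMan qRT-PCR, normalized to ACTB, GAPDH, POLR2A; bidirectional fit versus DMSO.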

[16] = read-out: Cytochrome P450 7A1 (Homo sapiens) (UniProt P22680); assay: LTEA_HepaRG_CYP7A1: Life Technologies and Expression Analysis (LTEA) Assay for Cytochrome P450 7A1 (CYP7A1) using HepaRG (AID 2283496)
How it was run: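 HepaRG cells plated 48 h, then switched to serum-free induction medium and exposed in duplicate for 48 h to 8-point half-log series from 100 uM in 0.5% DMSO. CYP7A1 mRNA by qRT-PCR (TaqMan), normalized to ACTB/GAPDH/POLR2A; bidirectional fit versus DMSO.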

Measured: AC50

Cytochrome P450 3A7 (Homo sapiens), sequence (P24462 whole entry, looked up): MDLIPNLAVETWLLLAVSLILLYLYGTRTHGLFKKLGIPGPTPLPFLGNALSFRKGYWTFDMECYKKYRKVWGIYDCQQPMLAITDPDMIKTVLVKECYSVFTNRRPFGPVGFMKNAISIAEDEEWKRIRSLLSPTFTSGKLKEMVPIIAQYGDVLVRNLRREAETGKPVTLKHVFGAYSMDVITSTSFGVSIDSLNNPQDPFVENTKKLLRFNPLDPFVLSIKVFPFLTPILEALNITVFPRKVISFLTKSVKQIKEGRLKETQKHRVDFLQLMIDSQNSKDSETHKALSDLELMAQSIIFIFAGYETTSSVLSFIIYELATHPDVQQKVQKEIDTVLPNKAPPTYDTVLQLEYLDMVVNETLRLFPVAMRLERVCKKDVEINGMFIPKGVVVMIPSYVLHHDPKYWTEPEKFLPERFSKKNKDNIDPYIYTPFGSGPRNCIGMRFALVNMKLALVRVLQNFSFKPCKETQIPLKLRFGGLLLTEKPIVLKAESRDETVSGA
Cytochrome P450 3A4 (Homo sapiens), sequence (P08684 whole entry, looked up): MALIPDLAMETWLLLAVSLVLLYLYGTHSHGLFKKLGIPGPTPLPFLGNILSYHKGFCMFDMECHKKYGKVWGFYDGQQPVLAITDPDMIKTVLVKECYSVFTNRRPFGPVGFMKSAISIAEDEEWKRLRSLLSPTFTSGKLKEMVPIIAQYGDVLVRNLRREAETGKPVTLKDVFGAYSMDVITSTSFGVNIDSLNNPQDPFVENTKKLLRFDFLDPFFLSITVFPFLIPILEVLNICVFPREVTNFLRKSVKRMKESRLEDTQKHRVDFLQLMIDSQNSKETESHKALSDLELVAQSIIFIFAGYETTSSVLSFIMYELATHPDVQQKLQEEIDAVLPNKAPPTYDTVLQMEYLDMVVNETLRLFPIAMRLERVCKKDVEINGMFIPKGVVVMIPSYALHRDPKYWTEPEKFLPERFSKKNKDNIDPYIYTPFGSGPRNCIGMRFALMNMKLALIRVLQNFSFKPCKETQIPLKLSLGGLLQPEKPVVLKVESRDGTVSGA
Hypoxia-inducible factor 1-alpha (Homo sapiens), sequence (Q16665 whole entry, looked up): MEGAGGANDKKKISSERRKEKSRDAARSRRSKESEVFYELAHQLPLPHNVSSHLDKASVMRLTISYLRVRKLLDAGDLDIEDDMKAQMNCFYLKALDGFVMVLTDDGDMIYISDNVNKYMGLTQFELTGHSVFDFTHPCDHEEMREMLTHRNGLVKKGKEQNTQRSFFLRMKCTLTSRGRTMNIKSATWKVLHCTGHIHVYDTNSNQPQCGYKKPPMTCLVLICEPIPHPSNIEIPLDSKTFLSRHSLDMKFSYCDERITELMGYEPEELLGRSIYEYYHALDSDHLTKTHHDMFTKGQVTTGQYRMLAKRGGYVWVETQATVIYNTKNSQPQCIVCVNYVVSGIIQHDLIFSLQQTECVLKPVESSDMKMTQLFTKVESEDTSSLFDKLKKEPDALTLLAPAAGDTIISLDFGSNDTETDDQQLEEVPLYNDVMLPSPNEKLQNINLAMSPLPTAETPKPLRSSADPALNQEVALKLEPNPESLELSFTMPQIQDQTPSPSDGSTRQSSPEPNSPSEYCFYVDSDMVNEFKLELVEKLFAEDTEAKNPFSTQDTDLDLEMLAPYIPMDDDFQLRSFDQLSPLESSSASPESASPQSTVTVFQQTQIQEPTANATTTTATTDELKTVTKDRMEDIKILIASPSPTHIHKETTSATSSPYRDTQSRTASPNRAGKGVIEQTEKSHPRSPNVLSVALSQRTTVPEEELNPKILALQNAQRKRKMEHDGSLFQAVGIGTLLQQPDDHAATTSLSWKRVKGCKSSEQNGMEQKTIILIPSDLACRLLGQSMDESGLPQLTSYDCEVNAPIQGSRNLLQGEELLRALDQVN

CCO[Si](CCCNC(N)=O)(OCC)OCC
inactive: CYP2C9 (gene 1559) | CYP2E1 (gene 1571) | CYP4A11 (gene 1579) | [1] | [2] | [3] | [4] | [5] | CYP3A5 (gene 1577) | [6] | [7] | [8] | [9] | [10] | [11] | [12] | [13] | [14]

O=C(O)c1ccccc1-n1cc(C(=O)O)c(=O)c2cc(Nc3c(F)cc(F)cc3Cl)c(Cl)cc21
inactive: CYP2C9 (gene 1559) | CYP4A11 (gene 1579) | [2] | [3] | [15] | [4] | CYP3A5 (gene 1577) | [6] | [7] | [16] | [8] | [9] | [10] | [11] | [12] | [13] | [14]
active: CYP2E1 (gene 1571) 25.5 µM | [1] 3.09 µM | [5] 3 µM

c1ccc(C[n+]2cccc3ccccc32)cc1
inactive: [3] | [15] | CYP3A5 (gene 1577) | [12] | [14]
active: CYP2C9 (gene 1559) 31 µM | CYP2E1 (gene 1571) 24.6 µM | CYP4A11 (gene 1579) 22.3 µM | [1] 33.4 µM | [2] 30.9 µM | [4] 14.7 µM | [5] 31.7 µM | [6] 31.7 µM | [7] 22.6 µM | [16] 33.7 µM | [8] 75 µM | [9] 85.9 µM | [10] 43.6 µM | [11] 62.7 µM | [13] 22.8 µM

CCN(CC)C(=O)c1cc(S(=O)(=O)Cc2ccccc2)c(N2CCC(c3ccccc3)CC2)cc1N(CC)CCN(C)C
active: CYP2C9 (gene 1559) 5.05 µM | CYP2E1 (gene 1571) 26 µM | CYP4A11 (gene 1579) 30.5 µM | [1] 34.7 µM | [2] 22.9 µM | [15] 28.8 µM | [5] 1.9 µM | CYP3A5 (gene 1577) 32.2 µM | [8] 4.51 µM | [9] 30.7 µM | [10] 20.5 µM | [13] 24.5 µM
inactive: [3] | [4] | [6] | [7] | [11] | [12] | [14]

Cc1oc2c(NC(=O)c3c(Cl)cccc3Cl)cccc2c1C(C)(C)O
inactive: [3] | [4] | CYP3A5 (gene 1577) | [10] | [14]
active: CYP2C9 (gene 1559) 33.8 µM | CYP2E1 (gene 1571) 39.7 µM | CYP4A11 (gene 1579) 24.6 µM | [1] 81.9 µM | [2] 33.2 µM | [5] 31.6 µM | [6] 62.1 µM | [7] 31.5 µM | [16] 57.3 µM | [8] 38.2 µM | [9] 68.7 µM | [11] 50 µM | [12] 34.4 µM | [13] 79.6 µM

Cc1ccc2oc(CN(Cc3ccccc3)C(=O)Nc3c(F)cc(F)cc3F)c(-c3ccc(Cl)cc3)c2c1
active: CYP2C9 (gene 1559) 12.4 µM | CYP2E1 (gene 1571) 28.4 µM | CYP4A11 (gene 1579) 34.8 µM | [1] 5.39 µM | [2] 64.3 µM | [5] 11.1 µM | [6] 13 µM | [7] 44.2 µM | [8] 44.2 µM | [10] 77.2 µM | [11] 44.2 µM
inactive: [3] | [15] | [4] | CYP3A5 (gene 1577) | [9] | [12] | [13] | [14]
